# Screening data (PubChem)
# ROC1-CUL1 inh – inhibitors of human ROC1-CUL1 ubiquitin ligase activity | P62877+Q13616 | in vitro K48 di-Ub FRET, acceptor:donor ratio, 45 min | inhibition, % at 10 µM | 0.6% of 140,000 active | AID 1347404; in the data active means inhibition above about 25%
# * marks the source's active call; other numbers are inactive results. Many of the other results were omitted from the sample, so hits are more common in it than they were.
SMILES,ROC1-CUL1 inh
CCN(CC)c1ccc(/C=C2\C(=O)N(c3nnc(C)c(=O)[nH]3)N=C2C)cc1,57*
CC(C)Oc1c(-c2ccc(F)cc2)c(=O)c1=O,-9
COc1ccc(C(=O)Nc2c(Cl)cccc2Cl)cc1,-6
Oc1ccc(NC(=S)NCCc2ccccc2)cc1,21
Cc1ccc(/C=C/C(=O)Nc2ccc(C)c(Cl)c2)o1,66*
O=C(COC(=O)c1ccc2c(c1)C(=O)N(c1ccc(O)cc1)C2=O)c1ccccc1,-5
O=c1/c(=C/c2ccccc2O)sc2n1C(c1cccs1)C1=C(N=2)c2ccccc2CC1 (stereo not drawn),-6
CCOC(=O)Cn1cc(/C=c2\sc3n(c2=O)C(c2ccc(SC)cc2)C(C(=O)OCC)=C(c2ccccc2)N=3)c2ccccc21 (stereo not drawn),-11
COc1ccc(S(=O)(=O)N(CC(=O)Nc2cccc3ccccc23)c2ccc(C)cc2)cc1,4
C/C(=N\NC(=O)COc1ccccc1[N+](=O)[O-])c1ccc(O)cc1,-5
CC(C)Oc1c(-c2ccco2)c(=O)c1=O,69*
CC(C)C1=NN2C(=N)/C(=C\c3cn(Cc4cccc5ccccc45)c4ccccc34)C(=O)N=C2S1,9
Nc1nc(N)c2c(F)c(N)ccc2n1,65*
OCCNc1cc2nccnc2cc1F,-6
CCCN1CCN(CCCNC(=O)c2ccc3c(c2)sc2nc(-c4ccc(OCC)cc4)cn23)CC1,-62
Cc1cc(NC(=O)C2CCN(S(=O)(=O)N(C)C)CC2)ccc1Br,-12
COc1cc(OC)cc(C(=O)NC(C)c2ccccc2)c1 (stereo not drawn),-3
CN(C)c1ccc(/C=C2\N=C(c3ccccc3)N(NC(=O)c3ccccc3Br)C2=O)cc1,40*
CCSc1nnc(NC(=O)/C=C/c2ccco2)s1,1
CC1=NN(c2ccccc2)C(=O)C1C=Nc1ccccc1-c1nnc(SCc2ccccc2)[nH]c1=O (stereo not drawn),37*
Cn1cc(-c2ccnc(NCCCc3nc4ccc(Cl)cc4[nH]3)n2)cn1,-2
CCc1ccc(C(=O)CC=Nc2ccc(S(=O)(=O)Nc3nc(C)cc(C)n3)cc2)cc1,4
CCOC(=O)c1sc(NC(=O)C(F)(F)F)c(C#N)c1C,8
CCOc1cc(/C=C2\N=C(c3ccc(Cl)cc3)OC2=O)ccc1OCc1ccccc1,6
C=C1c2ccccc2CC(=O)c2ccccc21,-7
SMILES,ROC1-CUL1 inh
CC(Oc1c(F)c(F)cc(F)c1F)C(=O)Nc1cc(Cl)ccc1Cl (stereo not drawn),-9
COc1cccc(N2C(=O)/C(=C/c3ccc(C(=O)O)cc3)SC2=S)c1,3
Cc1ccc(NC(=O)Cn2c(=O)n(Cc3ccco3)c(=O)c3ccccc32)cc1,4
Cc1cccc(OCCCOc2c(Cl)cc(Cl)cc2/C=C2\C(=O)NN(c3ccccc3)C2=O)c1,7
CCOc1ccccc1CN1CCNC(=O)C1CC(=O)NCc1c(F)cccc1F (stereo not drawn),3
CS(=O)(=O)c1ccccc1-n1nnnc1S(C)(=O)=O,-5
Cc1cc(/C=N\NC(=O)c2ccncc2)c(C)n1-c1cccc(C(=O)O)c1,2
COc1ccc(Cl)cc1NC(=O)c1c(NCc2ccc(C)o2)sc2c1CCCCC2,26*
Cc1ccc(NC(=O)/C=C/c2ccco2)cc1F,-6
CC(C)CC(C)NC(=O)C(C)c1cccc(C(=O)c2ccccc2)c1 (stereo not drawn),-2
CC(=O)N1c2ccccc2C(=O)C1C (stereo not drawn),-3
CCCNc1ccc2nonc2c1S(=O)(=O)NCCC,10
CCC1c2c(ccc3ccccc23)OC(=O)C1C(=O)Nc1ccc(C)cc1 (stereo not drawn),-6
COc1cc(/C=C2/C(=O)NN(c3ccc(C)c(Cl)c3)C2=O)ccc1OCc1ccccc1,1
COc1cc(CC2(CCC(=O)NCc3cc4cc(F)ccc4[nH]3)CCC(=O)N2)ccc1F (stereo not drawn),-12
CC(=O)NC1(C(=O)NC2CCCC2)CCCCC1,-8
O=C1c2ccccc2C(=O)C1(O)O,46*
O=C(O)c1cccc(-c2ccc(/C=c3/sc4n(c3=O)C(c3cccc(F)c3)C3=C(N=4)c4ccccc4CC3)o2)c1 (stereo not drawn),73*
Fc1ccc(-c2nnc3sc(/C=C/c4ccco4)nn23)cc1,95*
Cc1[nH][nH]c(=O)c1C(c1ccccc1I)c1c(C)[nH][nH]c1=O,-5
O=C(CSc1ccccc1)Nc1nonc1-c1ccccc1,1
CCOc1ccc(C(F)(F)F)cc1NC(=O)c1cccs1,5
O=C1Oc2ccccc2C(=O)C1C(c1cccc(O)c1)C1C(=O)Oc2ccccc2C1=O (stereo not drawn),13
CN1C(=O)c2ccccc2C(O)c2ccccc21 (stereo not drawn),-2
O=c1c(SCc2ccccc2)c(SCc2ccccc2)cnn1-c1ccc(Br)cc1,8
SMILES,ROC1-CUL1 inh
C=CCOc1ccc(/C=C2\SC(=S)N(c3ccc(OC)cc3)C2=O)cc1OCC,23
CCN=C1CC=C(Br)C=C(C(=O)/C=C/c2cc(OC)ccc2OC)C1=O,55*
CCOc1cc(/C=C2/C(=O)NN(c3ccc(Cl)cc3)C2=O)cc(I)c1OC,39*
Cc1ccc(-c2ccc(/C=C3/SC(N4CCOCC4)=NC3=O)o2)c(Br)c1,2
Nc1ncc2c(Cl)cccc2n1,3
CC1CCN(c2ccc([N+](=O)[O-])cc2C=C2C(=O)NC(=S)NC2=O)C(C)C1 (stereo not drawn),-1
COc1cc2nc(-c3ccccc3NS(=O)(=O)c3ccc(C)cc3)n(-c3cc(C(C)(C)C)c(O)c(C(C)(C)C)c3)c2cc1OC,10
CSC1=N/C(=C\c2ccc(F)cc2)C(=O)S1,7
Cc1ccccc1Cn1nnc2c1C(=O)c1ccccc1C2=O,12
Cc1nc(N(C)C)nc(-c2cccc(-c3ccn(Cc4cncn4C)n3)c2)c1C,-4
CCOc1cc(/C=C2\C(=O)NN(c3ccccc3)C2=O)ccc1OCc1ccccc1C,10
CCOc1cc(/C=N/NC(N)=O)ccc1OCC(=O)Nc1cc(C)c(C)cc1Br,-9
COc1cc(OC)nc(Oc2cccc(OC)c2N)n1,4
CCOC(=O)c1ccc(N=C2NC(=O)/C(=C\c3cc(Br)ccc3OCC(=O)Nc3ccccc3OC)S2)cc1,1
N#CC1=CN=C2Sc3ccccc3N2C1(O)c1ccccc1 (stereo not drawn),-2
Cc1c(CN2CCCC(CO)(Cc3ccccc3F)C2)c(=O)n(-c2ccccc2)n1C (stereo not drawn),-5
O=C(O)C1=NN(c2ccccc2)C(=O)/C1=C\c1cccs1,26*
Cc1ccc(Nc2ccc(Nc3ccc(C)cc3)c3c2C(=O)c2ccc(S(=O)(=O)Nc4ccc(C)cc4)cc2C3=O)cc1,1
O=C(/C=C/C(=O)c1ccccc1)c1ccccc1,27*
CCN(CC1CCCN(CCc2cccc(F)c2)C1)C(=O)CC1CCN(C)CC1 (stereo not drawn),-11
Cc1cccc(N2C(=O)/C(=C/c3cccn3-c3cccc(C(F)(F)F)c3)C(=O)NC2=S)c1,0
Cn1c(CN2CCCCC2)nc2ccccc21,4
O=C1NN=C2N=C(C(F)(F)F)C=C(C(F)(F)F)C12 (stereo not drawn),97*
CC1=NN(c2ccccc2)C(=O)/C1=C(\C)c1ccc(-c2ccccc2)cc1,-11
COc1cc(/C=C2/C(=O)N(c3ccccc3)N=C2C)ccc1OCc1ccc(F)cc1,10
N=C1C(=O)C(Cl)=C2Oc3c(Cl)ccc(C(=O)O)c3N=C2C1C(=O)O (stereo not drawn),2
